# Results: PubChem BioAssay
# Calls of active or inactive are those of the source. Unless noted, the rule behind the calls is not given here.
# Tests used:
# [1] = system: XIP peptide (Xip251-270) binding; assay: XIP fragment 251-270 binding compounds – biochemical, small-molecule microarray, fluorescence 635/667 nm, 0.1 µg/mL protein, primary screen (AID 1182); details: fluorescent protein binding, 635 nm, higher = more signal, called active from +8 up or from −8 down
# [2] = system: XIP peptide (Xip251-270); assay: compounds binding XIP fragment 251-270 – biochemical, small-molecule microarray, fluorescence 635/667 nm, 0.5 µg/mL protein, primary screen (AID 1183); details: fluorescence 635 nm, higher = more signal
# [3] = blood-stage malaria parasite viability loss – strain 3D7, DAPI fluorescence, 100 nL, primary screen (AID 1184);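 note: parasites grown inside human red blood cells in medium with human serum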; details: P. falciparum 3D7 growth, 3 d, higher = more signal
# [4] = molecular target: Homeobox protein Hox-A13 (Mus musculus) (UniProt Q62424); assay: disruptors of Hoxa13 oligonucleotide interaction – biochemical, fluorescence polarization, labeled oligonucleotide, primary screen (AID 1185); details: Hoxa13:DNA binding, 15 min, higher = more signal, called active from +8 up or from −8 down
# [5] = blockers of DNA damage checkpoint Chk1 activation – imaging, HeLa, hydroxyurea, phospho-Chk1 antibody, percent positive cells, primary screen (AID 1186); details: hydroxyurea-induced phospho-Chk1 immunofluorescence imaging, higher = more signal
# [6] = blockers of DNA damage checkpoint Chk1 activation – imaging, HeLa, hydroxyurea, phospho-Chk1 nuclear intensity, primary screen (AID 1187); details: hydroxyurea-induced phospho-Chk1 immunofluorescence imaging, higher = more signal
# Sequence of Homeobox protein Hox-A13 (Mus musculus) (Q62424 whole entry, looked up): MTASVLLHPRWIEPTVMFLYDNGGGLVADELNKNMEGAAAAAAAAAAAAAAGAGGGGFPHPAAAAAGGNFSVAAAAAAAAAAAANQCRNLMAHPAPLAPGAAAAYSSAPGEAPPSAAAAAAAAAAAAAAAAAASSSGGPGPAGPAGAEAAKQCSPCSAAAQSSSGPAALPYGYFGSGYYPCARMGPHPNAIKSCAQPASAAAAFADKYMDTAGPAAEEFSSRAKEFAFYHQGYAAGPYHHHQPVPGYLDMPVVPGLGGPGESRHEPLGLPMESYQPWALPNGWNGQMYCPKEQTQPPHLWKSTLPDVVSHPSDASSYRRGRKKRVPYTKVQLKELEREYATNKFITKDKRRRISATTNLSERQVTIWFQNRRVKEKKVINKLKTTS
Structure (SMILES),composite z-score [1],composite z-score [2],z-score [3],z-score [4],z-score [5],z-score [6]
[N-]=[N+]=Nc1ccccc1C[C@]1(C(N)=O)N=C(c2ccc(OCCCO)cc2)O[C@H]1c1ccccc1N=[N+]=[N-],0.635 (inactive),0.756,-2.65,-5.32 (inactive),-0.433 (inactive),-0.683 (inactive)
O=C(NCC(F)(F)F)[C@@H]1c2ccccc2C(=O)N(Cc2ccccc2C(F)(F)F)[C@H]1c1ccc(CO)cc1,0.774 (inactive),0.374,-0.485,-2.95 (inactive),0.0364 (inactive),-0.0409 (inactive)
N#Cc1ccc(C(O)C2C=CC3C(=O)N(c4ccccc4)C(=O)C3N2Nc2ccccc2)cc1 (stereo unspecified),0.294 (inactive),0.108,-0.605,-1.94 (inactive),-0.18 (inactive),-0.383 (inactive)
O=C1NC(=O)C2C1C=CC(C(O)c1ccco1)N2Nc1ccccn1 (stereo unspecified),-0.409 (inactive),-0.195,1.36,-3.55 (inactive),0.0556 (inactive),-0.0488 (inactive)
COc1ccccc1CN1C(=O)c2ccccc2[C@](Cc2ccccc2I)(C(=O)NCC(F)(F)F)[C@@H]1c1ccc(CO)cc1,0.931 (inactive),0.909,-1.49,-4.98 (inactive),-0.0993 (inactive),-0.0597 (inactive)
O=C1N(Cc2ccccc2)c2ccccc2[C@@H]2OC(c3ccc(OCCCO)cc3)=N[C@]12Cc1ccccc1,0.0973 (inactive),0.862,-2.45,-2.22 (inactive),-0.389 (inactive),-0.321 (inactive)
[N-]=[N+]=Nc1ccccc1[C@H]1OC(c2ccc(OCCCO)cc2)=N[C@@]1(CCS(=O)(=O)c1ccccc1)C(=O)NCCN1CCOCC1,0.345 (inactive),0.868,-2.52,-5.15 (inactive),0.392 (inactive),0.812 (inactive)
[N-]=[N+]=Nc1ccccc1C[C@]1(C(=O)N2CCOCC2)N=C(c2ccc(OCCCO)cc2)O[C@H]1c1ccccc1,0.511 (inactive),0.748,-2.03,-5.32 (inactive),-0.47 (inactive),-0.106 (inactive)
COC(=O)c1nc2oc1CC[C@@H](CO)NC(=O)N(C)Cc1cnnn1C[C@H](Cc1ccccc1)NC2=O,0.618 (inactive),0.944,1.06,-0.449 (inactive),-0.517 (inactive),-0.393 (inactive)
O[C@@H](Cc1ccccc1)[C@@H](/C=C/C1CC1)N(CC#Cc1ccccc1)Cc1cccc(Cl)c1,-0.16 (inactive),-0.646,-1.27,0.493 (inactive),0.0959 (inactive),0.043 (inactive)
Cc1cc(C)c(C(O)C2C=CC3C(=O)N(c4ccccc4)C(=O)C3N2Nc2ccc(C(C)C)cc2)c(C)c1 (stereo unspecified),1.21 (inactive),0.736,-0.701,-3.21 (inactive),0.609 (inactive),0.335 (inactive)
C=CCC(OC(C)=O)[C@@H]1[C@@H](N(Cc2cccc3ccccc23)C(=O)Cc2ccc(OC)cc2)c2cc(OCCCO)ccc2N1C(=O)c1ccc2ccccc2n1 (stereo partly specified),1.24 (inactive),-0.248,-2.54,-2.7 (inactive),-2.34 (inactive),-1.44 (inactive)
O=C1O[C@@H](c2ccccc2)[C@@H](c2ccccc2)N2[C@@H](c3ccc(OCCO)cc3)[C@]3(C(=O)Nc4ccccc43)[C@@H](C(=O)O)[C@H]12,0.442 (inactive),-0.105,-1.29,-6.16 (inactive),-0.33 (inactive),-0.413 (inactive)
COCCOC(=O)N1C(=O)[C@@]2(c3cc(C#CC4=CCCCC4)ccc31)[C@H](c1ccc(OCCO)cc1)N1[C@H](c3ccccc3)[C@H](c3ccccc3)OC(=O)[C@H]1[C@@H]2C(=O)N1CCN(c2ncccn2)CC1,0.975 (inactive),0.278,-2.19,2.06 (inactive),0.313 (inactive),0.448 (inactive)
COc1ccc(CCNC(=O)[C@@H]2c3ccccc3C(=O)N(Cc3cc(C(F)(F)F)cc(C(F)(F)F)c3)[C@H]2c2ccc(CO)cc2)cc1,0.381 (inactive),0.649,-1.17,-2.92 (inactive),-0.198 (inactive),0.173 (inactive)
COC(=O)c1cn(C[C@@H](Cc2ccccc2)NC(=O)N[C@H](CO)CCc2oc(C(C)=O)c(C(=O)OC)c2C(=O)OC)nn1,0.224 (inactive),0.111,-0.818,-4.33 (inactive),-0.406 (inactive),-0.043 (inactive)
COC(=O)[C@@]1(Cc2ccc(F)cc2)[C@H]2c3cc(C(=O)N(C)C)n(Cc4cc(F)cc5c4OCOC5)c3C[C@H]2CN1C(=O)c1ccccc1,1.21 (inactive),0.628,-1.54,-2.73 (inactive),-0.909 (inactive),-0.669 (inactive)
COC(=O)C(CC#Cc1ccc2c(c1)[C@]1(C(=O)N2)[C@H](C(=O)N2CCN(c3ncccn3)CC2)[C@H]2C(=O)O[C@H](c3ccccc3)[C@H](c3ccccc3)N2[C@@H]1c1ccc(OCCO)cc1)C(=O)OC,1.22 (inactive),0.809,-1.97,1.63 (inactive),-0.162 (inactive),-0.285 (inactive)
COc1cc2c(cc1O)C(C)N(Cc1ccc([N+](=O)[O-])o1)CC2 (stereo unspecified),0.563 (inactive),0.962,-1.2,-6.22 (inactive),0.0111 (inactive),0.264 (inactive)
O=C(NCC(F)(F)F)[C@@H]1c2ccccc2C(=O)N(Cc2cc(F)cc(C(F)(F)F)c2)[C@H]1c1ccc(CO)cc1,0.0811 (inactive),0.663,-1.25,-2.64 (inactive),-0.0626 (inactive),-0.205 (inactive)
C=CCC(OC(C)=O)[C@@H]1[C@@H](N(Cc2cccc3ccccc23)C(=O)c2cccc3ccccc23)c2cc(OCCCO)ccc2N1C(=O)c1ccc(-c2ccccc2)cc1 (stereo partly specified),0.71 (inactive),0.686,-2.37,-1.52 (inactive),0.305 (inactive),0.466 (inactive)
C=CCNC(=O)[C@H]1[C@@H]2C(=O)O[C@@H](c3ccccc3)[C@@H](c3ccccc3)N2[C@@H](c2ccc(O)cc2)[C@]12C(=O)N(C(=O)OCCOC)c1ccccc12,0.995 (inactive),0.742,-1.38,-3.73 (inactive),0.175 (inactive),-0.0776 (inactive)
CCOC(=O)C[C@H]1[C@H](OC(=O)c2ccccc2-c2ccccc2)[C@@H](NC(=O)C2CCCCC2)c2cc(OCCCO)ccc2N1C(=O)Cc1ccc(OC)cc1,0.0141 (inactive),0.333,0.273,-3.62 (inactive),-0.0021 (inactive),0.223 (inactive)
C=CCC(OC(C)=O)[C@@H]1[C@@H](N(Cc2cc3ccccc3o2)C(=O)c2ccc(-c3ccccc3)cc2)c2cc(OCCCO)ccc2N1C(=O)c1ccc2ccccc2c1 (stereo partly specified),-0.252 (inactive),-0.273,-1.41,-0.926 (inactive),0.347 (inactive),0.433 (inactive)
Cc1ccc(S[C@]2(C(=O)O)CC(=O)N(Cc3ccccc3Cl)[C@@H]2c2ccc(CO)cc2I)cc1,-0.62 (inactive),0.261,0.204,-2.54 (inactive),0.0343 (inactive),0.0261 (inactive)
COc1ccc([Si](C)(C)[C@@H]2[C@@H](CC(=O)N3Cc4ccccc4C[C@H]3CO)O[C@]3(C(=O)N(C)c4ccccc43)[C@H]2C)cc1,0.176 (inactive),0.773,-2.74,-6.03 (inactive),-1.6 (inactive),-0.901 (inactive)
